{
  "source": "PubChem BioAssay (NCATS)",
  "key": {"HEK293T": {"test_system": "HEK293T", "assay": "qHTS assay to identify novel small-molecules to repurpose for Merkel cell carcinoma treatment (AID 1296009); also: nearly all actives have a fitted effect of over 60% in size", "settings": "MCC and control cell lines, CellTiter-Glo viability, 72 h; at 44.8 µM (top of the series) unless noted", "outline": "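Cells were incubated with compound for 72 hr at 37 degree celsius before CellTiter-Glo addition. Luminescence was normalized with no-cell wells as full cytotoxicity and DMSO as baseline.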"}, "[1]": {"assay": "Confirmatory screen GU Rhodamine qHTS for Zika virus inhibitors qHTS (AID 1347157); also: potency is read from the fitted curve at half-maximal effect; nearly all actives have a fitted effect of over 70% in size", "outline": "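Compounds, tested up to 114 microM, were incubated for 15 minutes with 25 nM unlinked NS2B-NS3 protease at pH 8.0. Cleavage of 1.5 microM Rhodamine110 substrate was then followed by fluorescence for 15 minutes.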"}, "[2]": {"test_system": "Zika virus NS2B-NS3 protease (linked)", "assay": "384 well plate NINDS AMC confirmatory qHTS for Zika virus inhibitors (AID 1347163); also: potency is read from the fitted curve at half-maximal effect; nearly all actives have a fitted effect of over 50% in size", "settings": "Recombinant NS2B-NS3 protease, Ac-VKTGKR-AMC fluorescence", "outline": "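Linked protease 5/30/60 nM final; cpds up to 1 mM final, ~15 min preinc. Substrate Ac-VKTGKR-AMC 30 microM final. RT, dark, 25 min; FI ex 355/em 460; normalized to no-enzyme/no-inhibitor ctrls.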"}, "[3]": {"test_system": "Zika virus NS2B-NS3 protease (linked construct)", "assay": "384 well plate NINDS Rhodamine confirmatory qHTS for Zika virus inhibitors (AID 1347164); also: potency is read from the fitted curve at half-maximal effect; nearly all actives have a fitted effect of over 65% in size", "outline": "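Fluorescence read at ex 485 nm/em 538 nm, 25 min after adding 10 microM Ac-LKRR-Rd substrate at room temperature in the dark; signal normalized to no-enzyme and no-inhibitor controls. Enzyme final 5, 30 or 60 nM; compounds, ~15 min preincubation.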"}, "[4]": {"assay": "Confirmatory qHTS to identify inhibitors of SARS-CoV-2 cell entry (AID 1645844; calls by dose curve; also: potency is read from the fitted curve at half-maximal effect; nearly all actives have a fitted effect of over 45% in size)", "outline": "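HEK293-ACE2 cells were pretreated 1 h with compound, then infected with MLV-based pseudoparticles bearing C-terminally truncated Wuhan-Hu-1 spike for 48 h at 37C; luciferase luminescence normalized to spike PP and bald PP wells.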"}, "[5]": {"assay": "VSVG counterscreen qHTS to identify inhibitors of SARS-CoV-2 cell entry (AID 1645847; calls by dose curve; also: potency is read from the fitted curve at half-maximal effect; nearly all actives have a fitted effect of over 65% in size)", "outline": "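Expi293F/hACE2 cells, overnight plating; cpd 1 h, 37C/5% CO2; + VSV-G PP (MLV pseudotyping), 48 h; supernatant removed, Bright-Glo luciferase read. Norm: VSV-G PP and bald PP wells.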"}, "[6]": {"assay": "Confirmatory qHTS for activators (rescue) of SARS-CoV-2 Cytopathic Effect (CPE) (AID 1508606; calls by dose curve; also: potency is read from the fitted curve at half-maximal effect; nearly all actives have a fitted effect of over 70% in size)"}, "[7]": {"assay": "qHTS assay to identify inhibitors of the type 1 interferon - major histocompatibility complex class I in skeletal muscle: Counter screen cell viability and HiBit confirmation (AID 1347412); also: % is scaled to controls: 0 for no effect and ±100 for the full control effect; nearly all actives have a fitted effect of over 60% in size", "settings": "iHSKM muscle cells + IFN-b, HiBiT or CellTiter-Glo, 24 h; Potency: HiBiT; Viability, at 45.9 µM (top of the series)", "outline": "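Duplicate plates, pinned identically: one read for HiBiT-tagged endogenous HLA-B luminescence, the other for ATP-content viability via CellTiter Glo. Cells were genome-engineered human myoblasts given 4 ng/ml IFN-b; compounds 12-pt, 1:3 from 46 uM final; 24 hr exposure.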"}, "[8]": {"biological_target": "Estrogen receptor (Homo sapiens) (UniProt P03372)", "sequence (P03372 whole entry, looked up)": "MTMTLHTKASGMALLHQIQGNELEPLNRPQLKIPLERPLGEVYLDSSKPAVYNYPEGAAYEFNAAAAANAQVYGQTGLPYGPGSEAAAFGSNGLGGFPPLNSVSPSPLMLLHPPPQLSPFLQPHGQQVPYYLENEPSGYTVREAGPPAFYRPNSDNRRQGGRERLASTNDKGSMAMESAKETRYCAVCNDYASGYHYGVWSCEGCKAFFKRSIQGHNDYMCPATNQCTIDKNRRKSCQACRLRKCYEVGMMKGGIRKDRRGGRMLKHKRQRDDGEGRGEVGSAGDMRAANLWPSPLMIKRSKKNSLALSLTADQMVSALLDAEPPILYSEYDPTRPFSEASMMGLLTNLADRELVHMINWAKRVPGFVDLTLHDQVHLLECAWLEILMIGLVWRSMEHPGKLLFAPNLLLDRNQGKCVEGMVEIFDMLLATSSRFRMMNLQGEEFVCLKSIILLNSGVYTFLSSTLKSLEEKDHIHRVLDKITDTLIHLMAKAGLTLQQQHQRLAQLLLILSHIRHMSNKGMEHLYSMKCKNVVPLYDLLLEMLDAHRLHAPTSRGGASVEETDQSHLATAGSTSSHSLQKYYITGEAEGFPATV", "assay": "qHTS assay for small molecule agonists of estrogen receptor alpha signaling (AID 588514; calls by dose curve; also: potency is read from the fitted curve at half-maximal effect; nearly all actives have a fitted effect of over 70% in size)", "outline": "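ER-alpha-UAS-bla GripTite HEK 293 cells in medium with 2% charcoal/dextran-treated FBS were treated with compound titrations at 37 C for 18 hrs; beta-lactamase reporter read by CCF4 fluorescence after 2 hrs at RT.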"}, "[9]": {"assay": "Confirmation and Secondary Assay for Modulators of Hemoglobin Beta Chain Splicing at IVS2 705 locus (AID 930);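 also: HeLa cells stably expressing the EGFP-705 splicing reporter; % of control where 0% means no effect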", "outline": "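Restored EGFP fluorescence after 2-day compound exposure reports splicing correction in IVS2-705 EGFP reporter HeLa cells; positive control was 500 nM splice-blocking PNA oligo. Signal measured as well total peak GFP intensity (488 nm excitation).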"}, "[10]": {"assay": "NFAT Signaling Pathway (AID 444; active = well fitted curve in either direction with a large enough effect, not every such curve was filed as active;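 also: carbachol stimulus at about its EC50 of 1 µM final; % is scaled to controls: 0 for no effect and ±100 for the full control effect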)", "settings": "Jurkat NFAT-bla M1, carbachol, beta-lactamase ratio, 5 h", "outline": "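Jurkat cells with NFAT-driven β-lactamase reporter and co-expressed M1 receptor, stimulated with carbachol (final 1 uM, ~EC50), compound titration, 5 h at 37 °C. CCF4 loaded 1 h at RT; 460/530 nm ratio gave %activity and AC50.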"}, "[11]": {"biological_target": "Mitogen-activated protein kinase 10 (Mus musculus) (UniProt Q61831)", "assay": "JNK3 AlphaScreen Assay (AID 530; active = well fitted curve in either direction with a large enough effect, not every such curve was filed as active;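 also: signal reports phosphorylation of biotinylated GST-cJun 1-79 at Ser73 with 10 µM ATP; % is scaled to controls: 0 for no effect and ±100 for the full control effect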)", "outline": "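qHTS format: compounds tested as titrations against IL-1beta/TNF-alpha-activated HepG2 lysate JNK3 with biotin-GST-cJun substrate and 10 uM ATP at room temperature. Loss of anti-phospho-cJun AlphaScreen signal indicates inhibition.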"}, "[12]": {"biological_target": "Glucocorticoid receptor (Homo sapiens) (UniProt P04150)", "sequence (P04150 whole entry, looked up)": "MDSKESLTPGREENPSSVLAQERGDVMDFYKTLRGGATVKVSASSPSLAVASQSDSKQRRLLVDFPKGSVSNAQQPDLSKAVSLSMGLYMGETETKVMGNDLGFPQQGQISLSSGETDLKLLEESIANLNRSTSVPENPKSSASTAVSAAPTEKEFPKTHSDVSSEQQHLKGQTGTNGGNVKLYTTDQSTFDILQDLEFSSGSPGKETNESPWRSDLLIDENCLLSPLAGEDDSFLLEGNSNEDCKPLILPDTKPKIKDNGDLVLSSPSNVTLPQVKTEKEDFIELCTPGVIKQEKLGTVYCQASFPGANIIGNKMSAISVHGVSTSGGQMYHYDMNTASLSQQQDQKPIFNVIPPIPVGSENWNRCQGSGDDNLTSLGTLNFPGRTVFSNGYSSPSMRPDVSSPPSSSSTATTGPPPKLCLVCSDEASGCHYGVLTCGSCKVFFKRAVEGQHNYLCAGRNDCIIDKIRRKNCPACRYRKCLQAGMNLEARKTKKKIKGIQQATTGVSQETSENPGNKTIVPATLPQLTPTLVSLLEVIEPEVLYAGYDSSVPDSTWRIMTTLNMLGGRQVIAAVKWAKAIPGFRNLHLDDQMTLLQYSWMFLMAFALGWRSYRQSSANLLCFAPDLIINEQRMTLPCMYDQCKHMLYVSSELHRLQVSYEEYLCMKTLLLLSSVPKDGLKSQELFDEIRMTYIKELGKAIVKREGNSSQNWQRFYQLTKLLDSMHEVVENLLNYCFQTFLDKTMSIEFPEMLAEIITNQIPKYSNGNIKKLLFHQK", "assay": "qHTS assay for small molecule agonists of glucocorticoid receptor signaling (AID 588532; active = well fitted curve in the direction sought with a large enough effect in the signal ratio, with a control signal flat; the % refers to the signal ratio;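 also: 100% = dexamethasone at 0.1 µM and 0% = DMSO only wells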)", "settings": "HeLa MMTV-bla, beta-lactamase ratio, agonist, 18 h; stronger effect = higher value; percent of dexamethasone control, DMSO zero", "outline": "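Cells were plated and rested 3-5 h at 37 C, compounds were added in titration and incubated 18 h, then CCF4 substrate was loaded for 2 h at RT before reading blue/green fluorescence. EC50 came from Hill-equation fitting.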"}, "[13]": {"assay": "qHTS assay for small molecule agonists of retinoid X receptor alpha signaling (AID 588544; calls by dose curve)", "settings": "HEK293T RXRa-UAS-bla, beta-lactamase reporter, 18 h; 530 nm emission"}, "[14]": {"biological_target": "Retinoic acid receptor RXR-alpha (Homo sapiens) (UniProt P19793)", "sequence (P19793 whole entry, looked up)": "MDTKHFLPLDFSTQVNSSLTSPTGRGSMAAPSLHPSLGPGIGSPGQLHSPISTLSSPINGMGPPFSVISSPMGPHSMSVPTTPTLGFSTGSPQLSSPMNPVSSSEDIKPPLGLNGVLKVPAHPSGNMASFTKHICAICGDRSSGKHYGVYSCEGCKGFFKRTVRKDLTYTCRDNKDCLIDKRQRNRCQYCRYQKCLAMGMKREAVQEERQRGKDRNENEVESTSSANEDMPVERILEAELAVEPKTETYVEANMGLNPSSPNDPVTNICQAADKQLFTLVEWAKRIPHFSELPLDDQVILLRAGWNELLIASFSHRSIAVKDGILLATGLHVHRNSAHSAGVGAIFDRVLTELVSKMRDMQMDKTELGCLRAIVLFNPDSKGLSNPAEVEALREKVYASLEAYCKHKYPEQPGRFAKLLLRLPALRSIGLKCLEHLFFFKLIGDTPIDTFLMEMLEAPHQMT", "assay": "qHTS assay for small molecule agonists of retinoid X receptor alpha signaling (AID 588544);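 as to activation: 0% = DMSO basal wells and 100% = reference agonist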"}, "[15]": {"assay": "qHTS assay for small molecule antagonists of retinoid X receptor alpha signaling (AID 588546; active = well fitted inhibition curve with a large enough effect in the signal ratio, with a control signal flat, not every such curve was filed as active; the % refers to the signal ratio; also: % is scaled to controls: 0 for no effect and ±100 for the full control effect)", "settings": "HEK293T RXRa-UAS-bla, beta-lactamase ratio, antagonist mode; measured here: W530 green channel, cytotoxicity proxy", "outline": "(§1)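 Beta-lactamase reporter inhibition, read as CCF4 fluorescence ratio (ex 405, em 460/530 nm) after 2 h at RT. HEK293T UAS-bla cells, 2500/well, were stimulated with 9-cis-RA at 500 or 100 nM final alongside test compound for 18 h at 37 C.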"}, "[16]": {"biological_target": "Retinoic acid receptor RXR-alpha (Homo sapiens) (UniProt P19793)", "assay": "qHTS assay for small molecule antagonists of retinoid X receptor alpha signaling (AID 588546)", "settings": "HEK293T RXRa-UAS-bla, beta-lactamase ratio, antagonist mode", "outline": "as §1"}, "[17]": {"assay": "qHTS assay for small molecule agonists of the antioxidant response element (ARE) signaling pathway measured by Nrf2-dependant transcriptional activity (AID 720636; active = well fitted curve in the direction sought with a large enough effect in the repeat runs; an effect the other way counts as inactive or inconclusive)", "outline": "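Nrf2-dependent transcription read as ONE-Glo luciferase signal from ARE-luc HepG2 reporter cells after 16 hr compound treatment at 37 C, 5% CO2, in assay medium with 1% dialyzed FBS.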"}, "[18]": {"assay": "qHTS assay for cell viability of HEK293 cells (AID 743288)", "settings": "ATP luminescence (CellTiter-Glo), 18 h; max response: stronger effect = lower value", "outline": "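Environmental chemicals tested in qHTS format against parental HEK293 cells; 18 h treatment, 37 C; read-out ATP luminescence (CellTiter-Glo), 30 min RT development.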"}, "[19]": {"assay": "Primary qHTS for inhibitors of SARS-S pseudo-typed particle cell entry (AID 1479145; calls by dose curve)"}},
  "note": "Where “and” joins values, the source holds several entries; their conditions need not be identical. Identical values can stand only once. Results filed as inconclusive are left out. Calls of active or inactive are those of the source. Unless noted, calls follow the shape of the dose curve; as a rule, active = well fitted curve in the direction sought with a large enough effect; inconclusive = small, poorly fitted or top-dose-only effect, or another doubt; inactive = no such curve, though single readings can be large; an effect the other way counts as inactive or inconclusive.",
  "data": [
    {"smiles": "CN(CC[C@H](N)CC(=O)N[C@H]1C=C[C@@H](n2ccc(N)nc2=O)O[C@@H]1C(=O)O)C(=N)N", "values": [
      {"measurement": "outcome", "setting": "HEK293T", "value": "inactive [at 9.27 µM]"}
    ]},
    {"smiles": "CC(C)=CCC[C@]1(C)C=Cc2c(O)c3c(c(CC=C(C)C)c2O1)O[C@]12C(=C[C@@H]4CC1C(C)(C)O[C@@]2(C/C=C(/C)C(=O)O)C4=O)C3=O", "values": [
      {"measurement": "Potency", "setting": "[1]", "value": "1560 nM (active)"},
      {"measurement": "Potency", "setting": "[2]", "value": "1000 nM (active)"},
      {"measurement": "Potency", "setting": "[3]", "value": "7080 nM (active)"}
    ]},
    {"smiles": "C/C(=C\\c1csc(C)n1)[C@@H]1C[C@@H]2O[C@@H]2CCC[C@H](C)[C@H](O)[C@@H](C)C(=O)C(C)(C)[C@@H](O)CC(=O)O1", "values": [
      {"measurement": "Potency", "setting": "[4]", "value": "121 nM (active)"},
      {"measurement": "Potency", "setting": "[5]", "value": "54.1 nM (active)"}
    ]},
    {"smiles": "CC(C)C(=O)O[C@H]1[C@@H]2[C@H](C)C(=O)O[C@@H]2C[C@@H](C)[C@@H]2C=CC(=O)[C@]21C", "values": [
      {"measurement": "Potency", "setting": "[6]", "value": "7940 nM (active)"}
    ]},
    {"smiles": "Cc1sc2c(c1C)C(c1ccc(Cl)cc1)=N[C@@H](CC(=O)Nc1ccc(O)cc1)c1nnc(C)n1-2", "values": [
      {"measurement": "Potency", "setting": "[7]", "value": "inactive"}
    ]},
    {"smiles": "C[C@@H]1Cc2c(Cl)cc(C(=O)N[C@@H](Cc3ccccc3)C(=O)O)c(O)c2C(=O)O1", "values": [
      {"measurement": "Potency", "setting": "[8]", "value": "44700 nM (active)"}
    ]},
    {"smiles": "C[N+](C)(C)CC(=O)[O-]", "values": [
      {"measurement": "outcome", "setting": "[9]", "value": "inactive"}
    ]},
    {"smiles": "CCN(CC)/[N+]([O-])=N/O", "values": [
      {"measurement": "outcome", "setting": "[9]", "value": "inactive"}
    ]},
    {"smiles": "CN1CC[C@@]23CCCC[C@@H]2[C@@H]1Cc1ccc(O)cc13", "values": [
      {"measurement": "activity change, negative = inhibition", "setting": "[10]; at 17.2 µM (top of the series)", "value": "-12.7% (inactive)"},
      {"measurement": "activity change, negative = inhibition", "setting": "[10]; at 38 µM (top of the series)", "value": "-7.37% (inactive)"},
      {"measurement": "outcome", "setting": "[11]", "value": "inactive"}
    ]},
    {"smiles": "OCCN(CCO)CCO", "values": [
      {"measurement": "activation", "setting": "[12]", "value": "-3.04% (inactive)"},
      {"measurement": "max response", "setting": "[13]", "value": -6.39, "unit": "%"},
      {"measurement": "outcome", "setting": "[14]", "value": "inactive"},
      {"measurement": "max response", "setting": "[15]", "value": -16.2, "unit": "%"},
      {"measurement": "max response", "setting": "[16]", "value": "-4.54% (inactive)"},
      {"measurement": "Potency", "setting": "[17]", "value": "inactive"},
      {"measurement": "max response", "setting": "[18]", "value": "-0.515% (inactive)"}
    ]},
    {"smiles": "CC(C)C[C@H]1C(=O)N2CCC[C@H]2[C@]2(O)O[C@](NC(=O)[C@@H]3C[C@@H]4c5cccc6[nH]cc(c56)C[C@H]4N(C)C3)(C(C)C)C(=O)N12", "values": [
      {"measurement": "Potency", "setting": "[19]", "value": "inactive"}
    ]},
    {"smiles": "CCOc1cc(C=O)ccc1O", "values": [
      {"measurement": "outcome", "setting": "[11]", "value": "inactive"},
      {"measurement": "activation", "setting": "[12]", "value": "0.229% (inactive) and -4.79% (inactive)"},
      {"measurement": "max response", "setting": "[13]", "value": 11.5, "unit": "%"},
      {"measurement": "outcome", "setting": "[14]", "value": "inactive"},
      {"measurement": "max response", "setting": "[15]", "value": "0.367% and -12.6%"},
      {"measurement": "max response", "setting": "[16]", "value": "1.38% (inactive) and 4.11% (inactive)"},
      {"measurement": "Potency", "setting": "[17]", "value": "inactive"},
      {"measurement": "max response", "setting": "[18]", "value": "-8.41% (inactive) and -7.59% (inactive)"}
    ]},
    {"smiles": "COC(=O)[C@H]1[C@@H](OC(=O)c2ccccc2)C[C@@H]2CC[C@H]1N2C", "values": [
      {"measurement": "Potency", "setting": "[19]", "value": "inactive"}
    ]}
  ]
}
